VDR inhibitor = inhibitors of human vitamin D receptor. Potency, µM, inactives show max response, negative = inhibition, hits mostly inhibitors. VDR-SRC2-3 peptide fluorescence polarization, 2 h. hit rate 0.93% among 400,000. P11473; further: potency means the concentration at half of the fitted maximal effect; on the % scale 0 is the no-effect control and ±100 the full control effect
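Fluorescence polarization assay of small-molecule disruption of VDR binding to coregulator peptide SRC2-3. Compounds and controls pin-transferred, then read after 2 h incubation at ambient room temperature.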
TSHR antagonist = antagonists of human thyroid stimulating hormone receptor. AID 504810. TSHR-expressing cells, TSH-stimulated cAMP HTRF, 2 h; stronger effect = lower value. activity change, negative = inhibition, % at 11.5 µM. hit rate 0.2% among 330,000. P16473;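 active means activity change below a set negative limit, meaning inhibition stronger than a set level, cut at about -70% in these data; inconclusive means activity change between two set negative limits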; further: on the % scale 0 is the no-effect control and ±100 the full control effect
Target sequence (P16473 whole entry, looked up): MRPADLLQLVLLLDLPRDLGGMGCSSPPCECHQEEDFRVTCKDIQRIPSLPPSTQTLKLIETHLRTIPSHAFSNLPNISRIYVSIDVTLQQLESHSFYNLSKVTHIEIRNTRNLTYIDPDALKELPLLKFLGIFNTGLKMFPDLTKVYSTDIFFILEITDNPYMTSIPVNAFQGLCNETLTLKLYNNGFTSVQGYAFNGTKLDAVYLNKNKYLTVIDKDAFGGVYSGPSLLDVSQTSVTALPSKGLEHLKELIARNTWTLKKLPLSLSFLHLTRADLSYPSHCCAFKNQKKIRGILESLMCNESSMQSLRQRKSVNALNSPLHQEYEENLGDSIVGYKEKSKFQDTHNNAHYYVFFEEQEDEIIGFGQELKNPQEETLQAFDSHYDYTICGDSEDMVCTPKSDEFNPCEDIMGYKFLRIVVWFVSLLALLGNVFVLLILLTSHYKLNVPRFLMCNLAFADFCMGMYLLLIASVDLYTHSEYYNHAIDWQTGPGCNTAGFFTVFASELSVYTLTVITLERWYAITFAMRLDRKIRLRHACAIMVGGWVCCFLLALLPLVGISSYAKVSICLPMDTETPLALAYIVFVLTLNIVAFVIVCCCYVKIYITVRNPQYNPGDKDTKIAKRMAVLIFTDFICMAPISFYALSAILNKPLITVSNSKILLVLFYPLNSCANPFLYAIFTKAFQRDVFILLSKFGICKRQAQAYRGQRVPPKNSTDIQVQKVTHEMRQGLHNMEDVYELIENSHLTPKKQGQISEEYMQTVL
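TSHR-expressing cells were treated with compounds, then stimulated with TSH at EC80 (4nM final) for 2 hours at 37 deg C. Cellular cAMP was measured by HTRF competition between lysate cAMP and cAMP-d2 for a cryptate-labelled anti-cAMP antibody.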
Vif-A3G inh = Vif-A3G binding inhibition. Q9HC16. AID 602310. Potency, µM (series often up to 46.1 µM), for the others: top-dose activity, negative = active, hits mostly inhibitors. HeLa A3G-eYFP + Vif (tagged APOBEC3G with the HIV-1 protein that degrades it), YFP fluorescence, overnight. hit rate 0.076% among 410,000; further: potency means the concentration at half of the fitted maximal effect; on the % scale 0 is the no-effect control and ±100 the full control effect; nearly all actives have a fitted effect of over 60% in size
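HeLa cells stably expressing Vif and C-terminally eYFP-tagged A3G, seeded overnight at 37 deg C, then exposed to compound by pintool overnight at 37 deg C. Rise in yellow fluorescence (Ex 488/Em 500-530, Acumen) marks blocked Vif-driven A3G degradation.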
Vif-APOBEC3F blk = Vif-A3F binding inhibition. HeLa A3F-eYFP + Vif (tagged APOBEC3F with the HIV-1 protein that degrades it), YFP fluorescence increase. hit rate 0.2% among 390,000. AID 602313. Potency, µM (highest dose often 46.1 µM), without a hit: top-dose activity, negative = active; further: potency means the concentration at half of the fitted maximal effect; % of control where 0% means no effect; nearly all actives have a fitted effect of over 65% in size
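HeLa cells stably expressing Vif plus C-terminally eYFP-tagged A3F were seeded, incubated overnight at 37 deg C, dosed with compound, incubated overnight again at 37 deg C. Yellow fluorescence (Ex 488/Em 500-530) reported blocked Vif-mediated A3F-eYFP degradation.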
PLK1 PBD block = blocks phosphopeptide binding to human PLK1 polo-box domain | Plk1 PBD binding of FITC phosphopeptide, fluorescence polarization | Potency, µM, inactives show max response, negative = inhibition, usual class: inhibitors | hit rate 2.8% among 360,000; further: potency means the concentration at half of the fitted maximal effect; series mostly up to about 57 µM; on the % scale 0 is the no-effect control and ±100 the full control effect; nearly all actives have a fitted effect of over 65% in size
* marks the source's active call; other numbers are inactive results; ? = inconclusive; nt = no result shown. An excerpt weighted towards active compounds, which were near 3.1% of everything screened. Unless noted, the call rests on the fitted dose curve; in most records, active means well fitted curve in the direction sought with a large enough effect; inconclusive means small, poorly fitted or top-dose-only effect, or another doubt; inactive means no such curve, though single readings can be large; an effect the other way counts as inactive or inconclusive.

SMILES | VDR inhibitor | TSHR antagonist | Vif-A3G inh | Vif-APOBEC3F blk | PLK1 PBD block
COC(=O)C1=C(C)N(CC2CC2)C(=O)N[C@H]1CCc1ccccc1 | -3.8% | nt | nt | nt | nt
CCOc1cc(NC(=O)c2cnccn2)c(OCC)cc1NC(=O)c1cccc(F)c1 | nt | -9.2 | nt | nt | nt
CCn1c(/C=C/c2c(C)[nH]c3ccccc23)nc2ccccc2c1=O | -4.4% | -10.7 | ? | ? | 16.6%
CCCCNc1c(-c2ccc(SC3CCCCC3)cc2)nc2cnccn12 | 1.6% | -31.9 | 3.16µM* | ? | ?
Cc1[nH]c2ccccc2c1C(c1ccncc1)N1CCC(C)CC1 (stereo not drawn) | -26.6% | 6.5 | -2.9% | -4.0% | ?
COc1ccccc1N1C(=O)CC(Sc2n[nH]c(-c3cccc(C)c3)n2)C1=O (stereo not drawn) | -11.8% | 1.8 | 0.8% | 3.4% | 13.4µM*
CCS(=O)(=O)c1ncc(Cl)c(C(=O)Nc2ccc(C)cc2)n1 | 15.8µM* | -39.0 | -28.6% | 21.2% | ?
Cc1cc(C)n2c(=O)c3ccc(Cl)cc3nc2c1C#N | -11.0% | -8.6 | 0.1% | -22.2% | -6.1%
COc1cc(/C=C(\C#N)C(=O)NC2CCCCC2C)ccc1OS(=O)(=O)c1ccc(C)cc1 (stereo not drawn) | 79.4µM* | -27.3 | ? | -26.4% | -13.4%
CCc1nn2c(=O)cc(COC(=O)c3cccc(NC(=O)CCc4ccccc4)c3)nc2s1 | 9.4% | nt | 4.7% | -5.3% | nt
C#CCSc1nccc(-c2nn(-c3ccc(C)cc3)ccc2=O)n1 | ? | -1.8 | ? | nt | 26.7µM*
Cc1noc(C)c1-c1nc(NCc2cccs2)c2ccccc2n1 | 44.7µM* | nt | nt | nt | nt
COc1ccc2cc(CCOC3CCCCO3)ncc2c1 (stereo not drawn) | 0.7% | -1.4 | 1.8% | 0.5% | -6.8%
O=S(=O)(NCCS(=O)(=O)N1CCN(c2cccc(Cl)c2)CC1)c1ccc(F)cc1 | 26.8% | nt | 1.7% | 0.3% | nt
Clc1cccc[n+]1CCc1ccccc1 | nt | nt | 1.1% | nt | nt
O=C(C[n+]1ccc2ccccc2c1)c1ccc(O)c(O)c1 | nt | nt | -2.3% | nt | nt
O=C1/C(=C\c2ccc(-c3ccccc3[N+](=O)[O-])o2)C(c2ccccc2)=NN1c1ccccc1 | -22.7% | -2.4 | 1.4% | 5.5% | 3.36µM*
O=C1CS(=O)(=O)C2(C(=O)N(Cc3ccccc3Cl)c3ccccc32)N1c1ccc(F)cc1 (stereo not drawn) | 10.9% | nt | 3.0% | 5.2% | nt
CCOc1ccc(C=C2SC(=O)N(CCN)C2=O)cc1 | 3.9% | nt | nt | nt | nt
O=C(/C=C/c1cn(-c2ccccc2)nc1-c1cccnc1)N1CCCC1 | -1.3% | -17.2 | 3.4% | 2.3% | 4.0%
CCN(CC)C(=O)c1cc(Cl)ccn1 | -20.6% | -3.9 | 1.3% | 0.6% | 11.9µM*
CCC(=O)OCOc1ccc(/C=C2/CCC(CN(C)C)C2=O)cc1 (stereo not drawn) | 10µM* | nt | -8.4% | 0.3% | 4.74µM*
CCCCC/C=C\C/C=C\C/C=C\C=C\C(=O)CCCC(=O)O | -3.4% | nt | nt | nt | nt
c1cn(-c2ncnc3ccc(-c4ccoc4)cc23)cn1 | 31.6µM* | nt | nt | nt | nt
O=S1(=O)[C@H]2C[C@@H]3C=C[C@@]2(CN1Cc1cccc(Cl)c1)O3 | -3.1% | 28.2 | -6.0% | 3.3% | -5.5%
SMILES | VDR inhibitor | TSHR antagonist | Vif-A3G inh | Vif-APOBEC3F blk | PLK1 PBD block
O=C(NCCc1ccc(F)cc1)Nc1ccc2c(c1)OCO2 | -19.4% | 4.8 | 1.3% | 2.2% | 8.44µM*
Cc1ccccc1-c1cncnc1N(C)Cc1ccco1 | 39.8µM* | nt | nt | nt | nt
COc1ccccc1NS(=O)(=O)c1cc(NC(=O)c2cc[n+]([O-])cc2)ccc1N1CCCC1 | -29.9% | 23.1 | -9.2% | 1.4% | 2.99µM*
O=C1NC(=O)/C(=C\c2ccc(N3CCOCC3)o2)N1 | 25.1µM* | 0.7 | 5.2% | -24.0% | 10.6%
c1cncc(-c2nn3c(Cn4nnc5ccccc54)nnc3s2)c1 | ? | 40.0 | -2.3% | -2.3% | 16.8µM*
O=C(NCc1ccco1)c1ccc(C(=O)NCc2ccco2)s1 | -22.8% | -11.3 | -4.5% | -10.9% | 10.6µM*
CC(=O)Oc1c(-c2ccc(Br)o2)oc2ccccc2c1=O | -2.8% | 13.4 | -6.9% | 12.6µM* | -7.8%
Cc1cc(C)cc(OC2CCCCC2NS(=O)(=O)c2ccccc2)c1 (stereo not drawn) | 11.5% | 5.9 | 1.8% | -10.5% | -6.2%
O=C(CCN1CCCC1)c1cccs1 | ? | 23.5 | 3.7% | 14.5% | 10.6µM*
COC(=O)[C@H](COC(C)(C)C)NC(=O)O[C@@H]1C(=O)c2cc(OC)ccc2O[C@H]1c1ccc(OC)c(Br)c1 | -5.4% | nt | nt | nt | nt
CCOC(=O)c1ccc(NC(=O)CSc2nnc(CNC(=O)c3ccc(OC)cc3)n2CC)cc1 | 2.9% | nt | -3.6% | -15.6% | nt
O=C(NCCN1CCOCC1)c1ccc2c(c1)N(Cc1ccccc1)CCS2 | ? | -10.5 | -1.1% | -2.6% | 26.7µM*
Cc1nc(C)c(C(=O)NCc2ccccc2Cl)o1 | -27.9% | 6.8 | 4.3% | -6.4% | 21.2µM*
COc1cccc(CNS(=O)(=O)c2c(C(=O)N3CCCCC3)c(C)n(C)c2C)c1 | -10.4% | -6.7 | 7.1% | 0.8% | -8.0%
O=C(C[N+]1(CCO)CCOCC1)c1ccc2ccccc2c1 | nt | nt | 0.6% | nt | nt
CC1CCCCC1NC(=O)CSc1nncn1N (stereo not drawn) | -7.1% | 4.8 | 2.0% | 15.1% | 21.2µM*
Cc1cccc(N2CCN(C(=O)c3cn(C4CCCCC4)c(=O)c4c3c3ccccc3n4C)CC2)c1C | 1.6% | nt | 8.7% | 3.9% | nt
CC(=O)Nc1ccc(NC(=O)c2nc(S(=O)(=O)Cc3ccccc3)ncc2Cl)cc1 | -22.1% | ? | ? | 5.6% | 16.8µM*
CC(=O)c1ccccc1C(=O)N1CCCC(CNC(=O)c2ccccc2Cl)C1 (stereo not drawn) | ? | -0.1 | 0.5% | -0.1% | 26.7µM*
O=C(c1cnccn1)N1CCC2(CCCN(c3cccc(-c4ccccc4)c3)C2)CC1 | 35.5µM* | nt | nt | nt | nt
Cc1nc2ccccc2n2c(O)c(CC(=O)O)cc12 | -6.3% | -0.1 | 1.7% | -9.4% | 23.8µM*
CC(C)(C)c1ccc(C(=O)N2CCCC(c3nc4c(nnn4Cc4cccc(F)c4)c(=O)[nH]3)C2)cc1 (stereo not drawn) | -0.7% | nt | 2.1% | 1.6% | nt
COc1ccc2[nH]cc(CCNc3ccnc(-c4ccccc4Cl)n3)c2c1 | -18.7% | nt | nt | nt | nt
CCOC(=O)c1ccccc1OCc1cc(C2Nc3ccccc3C(=O)N2c2cccc3ccccc23)ccc1OC (stereo not drawn) | -6.5% | nt | 2.4% | nt | nt
COC(=O)c1nc(NC(=O)c2ccc(Br)cc2)n[nH]1 | -3.7% | nt | 0.5% | 0.8% | 23.8µM*
SMILES | VDR inhibitor | TSHR antagonist | Vif-A3G inh | Vif-APOBEC3F blk | PLK1 PBD block
CS(=O)(=O)N(CC(=O)N1CCN(Cc2ccccc2)CC1)C1CCCCC1 | -1.5% | 8.0 | 1.0% | -2.9% | -26.3%
NC(CC(=O)Nc1ccc(Oc2cc(F)c(F)cc2Br)cc1)C(=O)O (stereo not drawn) | -7.5% | nt | nt | nt | nt
c1coc(-c2nnc3sc(Cc4cccs4)nn23)c1 | -0.2% | -5.4 | 0.5% | -5.4% | 26.7µM*
CCn1c2ccccc2c2cc(NC(=O)c3coc(=O)c(Br)c3)ccc21 | nt | -5.9 | nt | nt | nt
CN(Cc1nccs1)C(=O)CC1C(=O)NCCN1Cc1ccc(-c2ccccc2)cc1 (stereo not drawn) | -15.1% | 1.1 | 1.9% | 1.7% | 26.7µM*
Cc1nc2c(C(=O)NCc3ccccc3Cl)c[nH]n2c(=O)c1Cl | -16.3% | -1.1 | 1.6% | 0.6% | 29.9µM*
O=C(NCCc1ccc(Cl)cc1)c1cccn1-c1nnc(N2CCCCC2)s1 | 9.7% | nt | -0.9% | -1.5% | nt
